Hits are enriched below; roughly 4.7% of the tested compounds scored in any of these assays.
HSP90 inh: HSP90 refolding inhibition in rabbit reticulocyte lysate. luciferase refolding luminescence, 3 h. inhibition, % at 5.6 µM. 290,000 tested, 0.91% active;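 active = inhibition above the screen-wide mean plus 3 SD, computed separately per campaign, cut at about 16% in these data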;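 also: 0% = DMSO wells and 100% = 60 µM geldanamycin wells; inhibitors lower the luminescence because luciferase stays unfolded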
HSF1 activator: increases HSF-1 driven luciferase reporter signal; activation, % at 9 µM; NIH3T3-HGL HSF-1 luciferase reporter, MG132, 8 h; 100% = twice DMSO control signal; 300,000 tested, 1.7% active;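 active = mean replicate activation of at least 50% with a set share of replicates each reaching 50%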;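 also: 0% = median of the neutral control wells and 100% = twice that signal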
TWEAK Fn14 block: blocks TWEAK-Fn14 interaction in a reporter cell assay | TWEAK-stimulated Fn14 reporter cells, luciferase luminescence, 8 h | inhibition, % at 10 µM | 360,000 tested, 2% active | AID 1159606; in the data active = inhibition above about 50%
EBV LMP1 NFkB: Epstein-Barr LMP1 NF-kappaB reporter inhibition; LMP1-induced NF-kappaB luciferase reporter cells, luminescence; inhibition, % at 12.5 µM; 350,000 tested, 0.69% active; AID 504558; in the data active = inhibition above about 41%;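 also: 0% = neutral control wells and 100% = reference inhibitor control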
TROY signal inh: inhibitors of TROY-dependent NF-kB signaling | Q293 LMP1-TROYcd NF-kB luciferase reporter, 4 h | AID 1347056 | 360,000 tested, 0.98% active | inhibition, % at 10 µM;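 active = compounds whose plate-normalised and pattern-corrected inhibition of the luciferase reporter signal at the single screening dose is 50% or more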
HSF1 inh: HSF1 inhibition; NIH3T3-HGL HSE-luciferase, MG132-induced, luminescence 8 h; active compounds read low; activity change, negative = inhibition, % at 7.5 µM (by protocol); 300,000 tested, 0.77% active; AID 2098;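 active = more than half of replicate wells show activity change below -50%, luminescence cut by over half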;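 also: luciferase reports HSF-1 transcriptional activity via heat shock element; 0% = median of DMSO wells and -100% = zero luminescence signal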
* marks the source's active call; other numbers are inactive results; ? = inconclusive; / = not tested or not shown.

SMILES	HSP90 inh	HSF1 activator	TWEAK Fn14 block	EBV LMP1 NFkB	TROY signal inh	HSF1 inh
O=C(c1c[nH]c2ccccc12)C(Cl)c1ccccc1 (stereo not given)	1	30	79*	-15	13	8
Cc1cc2oc3c(c(=O)c2cc1C)C(c1ccc(C(C)C)cc1)N(CCCN1CCOCC1)C3=O (stereo not given)	-3	58*	-4	8	-1	33
Cc1ccc(C(=O)Nc2ccccc2Sc2ccccc2)cc1	-3	57*	-10	-4	-13	36
Cc1ccccc1C1CCCN(C(=O)c2cc(COc3c(F)cccc3F)on2)C1 (stereo not given)	3	3	85*	-6	1	0
Cn1c(=O)c2cc(NC(=O)NCc3ccccc3)ccc2n1Cc1cccc(C(F)(F)F)c1	/	/	20	/	-18	/
CN(Cc1ccc(Cl)cc1)C(=O)c1[nH]c(C(F)(F)F)nc1-c1ccccc1	/	/	-12	/	-1	/
CCOC(=O)CN(C(=O)c1snc(C(N)=O)c1N)C(C(=O)NCCC(C)C)c1ccc(C)cc1 (stereo not given)	/	/	16	-1	3	/
c1ccc(CN2CCOCC2)cc1	5	7	2	-5	-7	1
O=C(C1CC(c2ccc(F)cc2)=NO1)N1CCCc2ccccc21 (stereo not given)	4	9	8	5	-14	-2
Cn1c(/C=C/c2ccccc2)nc2ccccc21	14	-5	83*	47*	31	-21
O=C(CCCN1CCC(C(O)c2ccc(F)cc2)CC1)c1ccc(F)cc1 (stereo not given)	/	/	-5	/	15	/
CCN(CC)S(=O)(=O)c1ccc(C(=O)OCC(=O)N2CCN(C(=O)c3ccco3)CC2)cc1	-3	53*	9	4	-7	14
COc1cccc2sc(N(C)c3ccccc3)nc12	12	64*	31	-14	-38	19
CCCS(=O)(=O)NC(=O)C1(C)CCCN(C(=O)c2cc(C)nn2C(C)(C)C)C1 (stereo not given)	/	/	-16	/	2	/
N#CC(=C1C=C(Br)C(=NO)C=C1Cl)c1cccc2ccccc12	/	/	30	-16	38	/
CC(=O)Nc1ccc2nc(NC(=O)c3cccs3)sc2c1	8	42	40	11	-13	32
CCOC(=O)C1CCN(CC(=O)Nc2c(C(=O)OC)[nH]c3ccc(Cl)cc23)CC1	1	7	64*	17	48	-8
CCOC(=O)CCCCCC(=O)Nc1ccc2c(c1)C(=O)N([C@@H](C)CO)C[C@H](C)[C@H](CN(C)C(=O)c1ccccc1)OCCCC[C@H](C)O2	/	/	-14	-2	-4	/
COc1ccc(Cc2nnc(NC(=O)c3c(-c4ccccc4)noc3C)s2)cc1	0	10	-36	53*	6	2
O=C(/C=C/c1ccccc1)Nc1ncn[nH]1	1	7	70*	-17	-9	10
COc1ccc(C(NC(=O)CN2C(=O)NC3(CCc4ccccc43)C2=O)c2ccc(OC)cc2)cc1 (stereo not given)	/	/	1	2	1	/
c1cnc(SCCOc2ccc3c(c2)CCC3)nc1	1	57*	20	-28	-41	26
CC(=O)CCSc1ncnc2sc(-c3ccccc3)cc12	2	16	6	-25	11	3
O=C1C=C(c2ccccc2)CC(c2ccc(F)cc2)C1 (stereo not given)	/	26	-15	-4	0	13
Cc1ccc(N2C(=O)C3C4C=CC(CNC(=S)Nc5ccc(Cl)cc5)(O4)C3C2=O)cc1 (stereo not given)	-2	55*	20	3	-5	29
SMILES	HSP90 inh	HSF1 activator	TWEAK Fn14 block	EBV LMP1 NFkB	TROY signal inh	HSF1 inh
O=[N+]([O-])c1ccc(C=NN2CCCCCC2)cc1	/	/	-11	-11	-22	/
Cc1c(C(=O)Nc2ccc(F)cc2)oc2ccc(S(=O)(=O)N3CCC4(CC3)OCCO4)cc12	1	24	54*	7	34	10
COC(=O)C1=C(C)N(CCCC(=O)O)C(=O)NC1c1cccc(Cl)c1Cl (stereo not given)	/	-10	8	51*	-9	-4
C=CCNc1ncnc2ccccc12	-2	-27	41	4	50*	-10
O=C(NCC(c1ccco1)N1CCN(c2ccccc2)CC1)C1CCCCC1 (stereo not given)	/	/	-10	1	9	/
COc1ccc(/C(N)=N/OC(=O)CCc2ccccc2)cc1	2	55*	-9	-12	-77	34
Cc1nn(C)c(C)c1S(=O)(=O)N1CCC(C(=O)Nc2ccc3c(c2)OCCO3)CC1	6	3	79*	19	66*	-5
COc1ccc(OC)c(NC(=O)CCNS(=O)(=O)c2ccc3c(c2)CC(C)N3C(C)=O)c1 (stereo not given)	/	/	-28	2	0	/
O=C1NN=C2CCCCCCC12 (stereo not given)	/	/	-6	-5	-1	/
CCOC(=O)c1cc(-c2ccccc2)n(CC(=O)Nc2cccc(OC)c2)c1C	2	-1	8	53*	-15	3
CCCCn1c(SCC(=O)Nc2cc(C)on2)nc2cc(S(N)(=O)=O)ccc21	/	/	5	0	-4	/
COc1ccc(NC(=O)c2cc(-c3cc(Cl)ccc3O)n[nH]2)c(OC)c1	8	-86	-35	-11	-21	-81*
C=CCN(C(=O)CCC(=O)Nc1cc(C)on1)C(C(=O)NC(C)(C)C)c1cccc(OC)c1OC (stereo not given)	-1	83*	3	2	-2	30
O=C(Nc1ccc(Br)cc1)Nc1ccccc1Cl	-1	58*	-3	-20	20	25
CCOc1ccc(C(=O)N2CCN(S(=O)(=O)c3cccs3)CC2)c(OCC)c1	1	54*	8	-5	-23	9
O=C(NCc1ccc(C(F)(F)F)cc1)c1ccc(-c2cccnc2)c2ccoc12	/	/	-13	/	-43	/
Cc1cc(F)ccc1-c1cc(C(=O)NCc2ccco2)[nH]n1	/	/	-10	/	-49	/
NC(N)=NS(=O)(=O)c1ccc(NC(=S)NC(=O)c2ccc(Br)cc2)cc1	0	114*	4	1	2	86
Cn1c(=O)c(/C=C/c2ccc(F)cc2)nc2ccccc21	8	60*	-15	-7	-32	46
Cc1ccc(O)c(C(=O)c2cnn(-c3ccccc3)c2)c1	-2	4	18	6	-14	1
Cc1ccc2cc(C(c3nnnn3C3CCCC3)N(Cc3ccco3)Cc3cccs3)c(=O)[nH]c2c1 (stereo not given)	4	?	0	-1	-34	15
Cc1nc2c(OCc3ccc(C#N)cc3)cccn2c1N(C)C(=O)CCC1CCCC1	/	/	7	/	17	/
O=C(Nc1nnc(Cc2ccccc2)s1)c1ccco1	4	39	-17	-16	-29	8
CN(c1ccccc1)S(=O)(=O)c1cc(C(=O)NCc2ccco2)ccc1Cl	/	/	24	-2	0	/
COC(=O)C1=C(C)NC(C)=C(C(=O)OC)C1c1ccc2ccccc2n1	2	11	8	-12	-5	2
CCOC(=O)Cc1csc(NC(=O)c2c(O)c3ccccc3n(CC(C)C)c2=O)n1	3	56*	54*	9	36	14
